Bioassay records: PubChem, Sanford-Burnham Center for Chemical Genomics
Compounds with a hit are over-represented: about 4% of the library has one in this group of screens.
TROY NFkB inh – TROY signaling inhibition | Q293 LMP1-TROYcd NF-kB luciferase reporter, 4 h | inhibition, % at 10 µM | actives 0.98% (n = 360,000) | AID 1347056;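 active = compounds whose plate-normalised and pattern-corrected inhibition of the luciferase reporter signal at the single screening dose is 50% or more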
KKLEB tox – reduces viability of KKLEB cystic fibrosis airway cells | activity change (cytotoxicity), % at 5 µM | actives 0.36% (n = 360,000) | KKLEB CF airway cells viability, ATPlite luminescence, overnight; stronger effect = lower value; cells stimulated with P. aeruginosa culture filtrate;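 active = corrected activity change at or below -50% at 5 µM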
CF NFkB inh – blocks PAF-induced NF-kB reporter in cystic fibrosis cells; KKLEB NF-kB-GFP reporter, GFP fluorescence overnight; AID 588850; actives 0.86% (n = 360,000); inhibition, % at 5 µM;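 active = at least 50% inhibition at 5 µM, scaled per plate between neutral and stimulator controls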;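 note: PAF is a Pseudomonas aeruginosa culture filtrate used as stimulus; plate controls were PAF-stimulated DMSO wells for no effect and unstimulated DMSO wells for full effect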
HIF-2a inh – HIF-2a inhibition | AID 624352 | 786-0 RCC cells HIF-2a reporter, luciferase luminescence, overnight | actives 0.72% (n = 360,000) | inhibition, % at 18.8 µM;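 active = inhibition of the luminescence signal of 40% or more relative to plate controls, in a single-dose primary screen at 18.75 µM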
TWEAK-Fn14 inh – TWEAK-Fn14 signaling inhibition. inhibition, % at 10 µM. actives 2% (n = 360,000). TWEAK-stimulated Fn14 reporter cells, luciferase luminescence, 8 h. AID 1159606; in the data active = inhibition above about 50%
Peg3 prom inh – Peg3 promoter activity inhibition. HeLa PEG-Prom luciferase reporter, luminescence, overnight. inhibition, % at 20 µM. actives 1.7% (n = 360,000). AID 588405;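 active = inhibition of at least 50% at 20 µM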
CF NFkB conf – CF NF-kB inhibition confirmation, single concentration. KKLEB CF airway cells, PAF-induced NF-kB-GFP fluorescence, overnight. inhibition, % at 5 µM. shares compounds with CF NFkB inh. actives 64% (n = 1,300); in the data active = inhibition above about 40%;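 note: stimulus PAF is a Pseudomonas aeruginosa filtrate and not platelet activating factor; plate controls were DMSO wells with stimulus for no effect and unstimulated DMSO wells for full effect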
Starred values were filed as active, the others as inactive; . = not tested or not shown.

SMILES	TROY NFkB inh	KKLEB tox	CF NFkB inh	HIF-2a inh	TWEAK-Fn14 inh	Peg3 prom inh	CF NFkB conf
COc1ccc(S(=O)(=O)Nc2c(C)n(C)n(-c3ccccc3)c2=O)cc1C(=O)O	-3.8	3.8	-8.3	21.2	-8.5	17.4	.
Clc1cncc(Cl)c1N/N=C/c1ccncc1	63.0*	-41.5	81.2*	14.1	59.4*	-12.4	77.5*
CCc1ccc(NC(=O)c2noc3c2CCCCC3)cc1	-44.0	8.1	-4.0	-228.3	-28.9	-262.0	.
Cc1cccc(N2CCN(C(=O)c3[nH]c(C(F)(F)F)nc3-c3ccccc3)CC2)c1C	14.9	-22.1	50.3*	8.7	-12.5	-7.2	86.9*
Cc1ccc2[nH]c3c(=O)n(CC(=O)N4CCN(C)CC4)ncc3c2c1	7.0	-12.7	-4.0	9.6	0.6	3.5	.
COc1nc(=O)n(C2C=CC(=O)O2)cc1F (centres undefined)	-12.5	-17.6	86.8*	-3.9	63.6*	26.7	23.1
CCN(c1ccccc1)c1nc(C#N)nc(N(CC)c2ccccc2)n1	16.4	-24.7	52.3*	23.5	10.1	1.4	-20.0
CCc1cc2c(=O)c(-c3ccc4c(c3)OCO4)coc2c(CN(C)C)c1O	36.5	-9.5	-3.1	-2.3	-11.8	12.7	.
S=C(Nc1cccc2ccccc12)Nc1cccc2ccccc12	49.2	-37.0	83.8*	-77.7	92.0*	-30.8	11.0
CC(C)CCN1CCC[C@]2(N[C@H](c3ccc(C(F)(F)F)cc3)[C@@H]3C(=O)N(Cc4ccccc4)C(=O)[C@@H]32)C1=O	7.2	-13.1	15.5	-1.0	0.4	28.4	.
C=CCOc1ccc(C2C(C#N)=C(N)N(N(C)C)C3=C2C(=O)CCC3)cc1 (centres undefined)	-16.1	2.5	-7.3	5.0	1.1	5.6	.
Clc1cccc(Cl)c1/C=N/Nc1c(Cl)cncc1Cl	-17.2	1.1	-2.3	8.4	5.9	23.8	.
CC(C)=CCc1c(O)cc(O)c2c1OC(c1ccc(O)cc1)CC2=O (centres undefined)	30.6	-12.4	52.6*	13.8	34.6	24.7	71.8*
CC(C)C(NC(=O)c1ccccc1NC(=O)C(C)(C)C)C(=O)N1CCOCC1 (centres undefined)	9.2	3.7	-41.3	10.9	-6.2	-1.5	.
CCCCC(CCC(=O)O)(C(=O)OCC)c1csc(Nc2ccccc2)n1 (centres undefined)	9.1	0.3	-4.1	12.6	-5.0	6.3	.
O=C(NC(=S)Nc1cc(C(F)(F)F)ccc1Cl)c1ccccc1	-55.3	-2.0	-3.4	-120.2	-15.9	-57.0	.
N#C/C(=C\c1ccc(F)c(F)c1)C(=O)NC1CCCCC1	-28.0	-18.2	51.5*	27.6	36.3	8.3	15.7
COc1ccc(NC(=O)Cn2ncc(Cl)c(Cl)c2=O)cc1S(=O)(=O)N1CCOCC1	-2.5	-14.2	54.6*	37.3	73.6*	97.1*	18.0
Cc1nc2c(=O)n(C)c(=O)n(C)c2nc1Cl	31.7	9.0	75.1*	39.1	50.4*	108.0*	-11.9
C=C(C)[C@@H]1CC[C@]2(C(=O)O)CC[C@]3(C)[C@H](CC[C@@H]4[C@@]5(C)CC[C@H](O)C(C)(C)[C@@H]5CC[C@]43C)[C@@H]12	4.4	4.6	69.7*	4.0	-39.1	54.0*	55.8*
O=c1cc(-c2ccccc2Cl)oc2cc(O)cc(O)c12	-8.7	-0.8	66.5*	-127.8	36.5	-232.9	76.9*
C[C@H](CO)N1C[C@H](C)[C@H](CN(C)S(=O)(=O)c2ccc(Cl)cc2)OCc2ccccc2-c2c(n(C)c3ccccc23)C1=O	24.1	-5.8	85.5*	-48.2	61.8*	39.9	3.9
CCn1c(SCC(=O)N2CCCc3ccccc32)nc2c1c(=O)n(C)c(=O)n2C	12.3	0.7	8.4	13.3	8.3	30.6	.
O=C(CNC(=O)c1ccc(Br)cc1)c1ccccc1	-46.4	0.9	-1.8	-195.1	-0.1	-253.0	.
CCCC(C(=O)Nc1cccc(S(=O)(=O)N2CCCC2)c1)c1ccccc1 (centres undefined)	-3.3	-8.0	18.2	9.9	-10.7	14.7	.
SMILES	TROY NFkB inh	KKLEB tox	CF NFkB inh	HIF-2a inh	TWEAK-Fn14 inh	Peg3 prom inh	CF NFkB conf
O=C(NCc1nc(-c2ccc(C(F)(F)F)cc2)no1)Nc1cc(Cl)cc(Cl)c1	44.3	-30.2	54.6*	-17.3	-15.1	51.6*	49.6*
O=C(Nc1nc2ccccc2n1CCN1CCOCC1)c1ccccc1	-11.8	-4.7	-0.9	-10.1	13.7	-4.7	.
CCN(C[C@H]1N[C@@](Cc2ccccc2)(C(=O)OC)[C@H]2C(=O)N(Cc3ccccc3)C(=O)[C@@H]12)C(=O)Nc1ccc(C(F)(F)F)cc1	50.2*	6.5	50.9*	-60.0	83.9*	31.3	35.0
Cn1nccc1C(=O)Nc1cc(Cl)ccc1Cl	10.0	12.1	69.5*	14.2	1.0	-6.2	38.1
CC(=O)c1cc(O)c2ccccc2c1O	1.4	1.0	1.7	-152.2	-3.1	-68.6	.
COc1ccc(CNC(=O)C[C@H]2C[C@H](C(=O)N3CCCCC3)[C@@]3(CCc4ccccc4)c4[nH]c5ccc(Cl)cc5c4CCN3C2=O)cc1OC	26.7	-9.6	50.8*	-27.5	39.3	27.6	39.2
O=C(Nc1nnc(C(F)(F)F)s1)c1ccc(Br)s1	15.7	-20.3	53.9*	-240.4	27.9	-179.6	83.0*
COc1ccc(NC(=O)Nc2nnc(-c3ccccc3SCc3ccccc3)s2)cc1	-3.0	-34.6	50.3*	16.7	-10.8	-2.0	21.1
CN(C)CCCNC(=O)c1cc2sc3ccccc3c2s1	-41.3	-16.2	12.3	-34.4	-29.5	11.4	.
C[C@@H]1CN([C@H](C)CO)C(=O)c2cc(NC(=O)Nc3ccc(C(F)(F)F)cc3)ccc2O[C@H]1CN(C)S(=O)(=O)c1cccs1	32.7	1.0	57.1*	33.1	41.6	28.4	81.1*
CC1Sc2ccc(Cl)cc2-c2nc(N)ncc21 (centres undefined)	36.2	-23.8	66.4*	27.6	41.5	9.3	76.7*
O=C1N(c2ccccc2C(F)(F)F)O[C@@]1(c1ccccc1)C1CCCCC1	-6.0	-15.3	65.3*	2.9	10.8	56.9*	60.4*
CC1(Cc2ccc(Cl)cc2)C(=O)Nc2ccc(-c3cccnc3)cc21 (centres undefined)	53.4*	-29.7	79.3*	15.9	83.6*	23.1	91.1*
O=C(CN1C(=O)CCC1=O)Nc1nc(-c2nc3ccccc3s2)cs1	-6.1	0.1	70.6*	-260.2	82.8*	-251.5	91.8*
